# Assay results reported in PubChem BioAssay (NCATS).
# Records with an inconclusive call do not appear. Unmarked numbers belong to inactive results. The source made the active and inactive calls. Calls follow the shape of the dose curve; as a rule, active = well fitted inhibition curve with a large enough effect; inconclusive = small, poorly fitted or top-dose-only effect; inactive = flat fitted curve, though single readings scatter.
# Target: Calcium and integrin-binding protein 1 (Homo sapiens) (UniProt Q99828)
# Assay: Primary qHTS for Identification of Calcium Integrin Binding Protein 1 (CIB1) Competitor (AID 1508620);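 also: GST tagged CIB1 binding a fluorescein labelled alphaIIb integrin peptide tracer; top concentration of the series differs between compounds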
# Settings: CIB1-GST / FITC-alphaIIb peptide fluorescence polarization; series mostly up to 114 µM; activity change, negative = inhibition: at the top concentration
# Procedure, shortened: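 Fluorescence polarization competition: CIB1-GST (1 uM final) preincubated with compound 15 min at room temperature, then FITC-labeled alphaIIb peptide (100 nM final) added for another 15 min. Polarization read at Ex 480/Em 540.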
# % is scaled to controls: 0 for no effect and ±100 for the full control effect.
# Sequence of Calcium and integrin-binding protein 1 (Homo sapiens) (Q99828 whole entry, looked up): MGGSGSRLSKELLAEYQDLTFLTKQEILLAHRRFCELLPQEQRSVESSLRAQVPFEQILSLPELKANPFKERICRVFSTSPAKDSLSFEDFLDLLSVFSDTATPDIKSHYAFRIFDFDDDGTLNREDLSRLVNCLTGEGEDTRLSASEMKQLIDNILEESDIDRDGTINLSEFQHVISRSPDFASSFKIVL
Compound,"activity change, negative = inhibition",Potency
Cc1c(C(=O)NCC2CCCO2)[nH]c2c1C(=O)CCC2 (stereo not given),-6.62%,
Cc1ccc(NS(=O)(=O)c2ccc3c(c2)CCC(=O)N3)cc1Cl,1.95%,
Cn1nnnc1Sc1ncnc2scc(-c3cccc(Cl)c3)c12,3.82%,
O=C1CCCC2=C1C(c1[nH]ncc1Br)N=C(Nc1nc3ccccc3o1)N2 (stereo not given),-18.5%,
Cc1cc(C)nc(NC(=C(C#N)C#N)N2CCN(c3cccc(C(F)(F)F)c3)CC2)c1,,inactive
Nc1scc2c(C(=O)O)nn(-c3ccccc3)c(=O)c12,-15.9%,
Cc1cc2c(s1)c1cnn(Cc3cc(OC(F)(F)F)ccc3F)c(=O)c1n2C,6.34%,
O=c1c2ccccc2nc2sc(Nc3cccc(N4CCNCC4)c3)nn12,-10.8%,
Cc1cc(-c2nnc3n2CCCCCCC3)c(C)n1-c1ccccc1,3.25%,
COc1ccc(C2=Nn3c(nnc3-c3cccc(OC)c3OC)SC2)cc1,-2.01%,
CC(=O)Nc1sc2c(c1-c1ccc(N3CCN(C(C)=O)CC3)nc1)CCNC2,-0.727%,
[O-][n+]1onc(-c2ccccc2)c1/C=N/O,-2.29%,
CC(=O)N1CCN(c2ccc(N)cc2)CC1,-5.73%,
COc1ccc(S(=O)(=O)N2CCN(C(=O)C3COc4ccccc4O3)CC2)cc1 (stereo not given),3.19%,
CC(=O)Nc1sc2c(c1-c1nccs1)CCNC2,7.87%,
CC(=O)Nc1sc2c(c1-c1ccc(N[S+](C)(=O)[O-])cc1)CCNC2,0.511%,
Cc1cc(NC(=O)c2ccc([S+](=O)([O-])NCc3ccc(Cl)c(Cl)c3)cc2)no1,-0.528%,
Clc1ccccc1-c1ccc2ncnc(NCc3cccs3)c2c1,1.1%,
Cc1ccc(-c2ccc(=O)n(CC(=O)NCCc3cnc[nH]3)n2)cc1,4.8%,
O=C(Cn1nc(-c2ccc(C(F)(F)F)cc2)ccc1=O)NCCc1ccccc1,3.07%,

Compound,"activity change, negative = inhibition",Potency
Cc1ccc(OCCn2c(CCNC(=O)C3CCN(C(=O)OC(C)(C)C)CC3)nc3ccccc32)cc1,-3.51%,
N#Cc1nc(Nc2ccccc2)nc(NC2CCCCC2)n1,-0.307%,
CC(=O)Nc1sc2c(c1-c1ccc(C#N)cc1)CCNC2,-1.39%,
CC(=O)Nc1sc2c(c1-c1cccnc1)CCNC2,7.05%,
CC(=O)N[C@H](C(=O)N[C@@H](C)C(=O)N[C@H](C#N)CC(=O)O)C(C)C,3.24%,
Cc1ccc(NS(=O)(=O)c2cc3c(cc2C)OCC(=O)N3)cc1C,3.46%,
O=C(NCc1nnc(-c2cc3ccccc3[nH]2)s1)c1ccccc1,0.109%,
CC(=O)Nc1sc2c(c1-c1nc3ccccc3s1)CC(C)NC2 (stereo not given),12%,
N#Cc1nc(Nc2cc(F)cc(F)c2)c2ncn(CCCO)c2n1,5.69%,
O=C(CNC(=O)c1ccc2cc[nH]c2c1)OC(C(=O)Nc1cc(C(F)(F)F)ccc1Cl)c1ccccc1 (stereo not given),0.106%,
COc1cc(O)c(C(CC(=O)N2CCCCCC2)c2ccc3c(c2)OCO3)c(OC)c1 (stereo not given),-2.69% [at 228 µM],
Nc1ncnc2c1ncn2[C@@H]1O[C@H](CN[S+](=O)([O-])NC(=O)c2cccc(-c3noc(-c4ccccc4F)n3)c2)[C@@H](O)[C@H]1O,-9.64%,
Cc1ccc(NS(=O)(=O)c2cc3c(cc2N(C)C)NC(=O)CC3)cc1C,2.77%,
Cc1cc(C)n2ncc(C(=O)NCc3ccco3)c2n1,-9.66%,
Cc1nc(-c2ccc([S+](=O)([O-])N3CCN([S+](=O)([O-])c4c(F)cccc4F)CC3)s2)cs1,-4.39%,
O=C1Nc2ccccc2/C1=C/c1cccc(C(=O)O)c1,-9.18%,
CCOc1ccc(CCNC(=O)c2cc3sccc3n2C)cc1OCC,-3.39%,
O=C(CNC(=O)c1ccc(-c2ccccc2)cc1)OC(C(=O)Nc1cc(C(F)(F)F)ccc1Cl)c1ccccc1 (stereo not given),-0.854%,
COc1cccc(Cn2ncc3c4sc(Br)cc4n(C)c3c2=O)c1,0.546%,
Cc1cc(C)nc(NC(=S)N2CCN(S(=O)(=O)c3cccc(C(F)(F)F)c3)CC2)c1,1.65%,
